{
  "source": "PubChem BioAssay (NCI)",
  "note": "About 83,000 compounds went through this panel and 20% of them were active in at least one assay; those are over-represented in the sample as a whole.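 96-well plates, one dose, 48 hours. Percent growth reported; active if below 10.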 A number with no mark means an inactive call. Active and inactive are the calls of the source.",
  "data": [
    {"system": "ACHN renal", "assay": "NCI-60 one-dose screen, 48 h (100 = growth as untreated, 0 = no growth, -100 = all killed)", "details": "10 µM", "values": [
      {"smiles": "CCOC(=O)c1cc(C(=O)c2cc(OC)c(OC)c(OC)c2)n2ncc3ccccc3c12", "growth": "78.7%"},
      {"smiles": "Cc1c(Cl)cccc1NC(=O)CCCl", "growth": "108%"},
      {"smiles": "Cc1ccc(S(=O)(=O)N(C)CCCCCC(=O)O)cc1", "growth": "102%"},
      {"smiles": "COc1cc(-c2nn(-c3cccc(NC(=O)NCCNS(=O)(=O)c4ccc(Cl)cc4)c3)cc2-c2ccncc2)ccc1Cl", "growth": "11.3%"},
      {"smiles": "CC(=O)Oc1cc(OC(C)=O)c2ccccc2c1OC(C)=O", "growth": "84.9%"},
      {"smiles": "COc1cc(-c2nn(-c3cccc(NC(=O)CN4CCOCC4)c3)cc2-c2cccnc2)ccc1Cl", "growth": "87.6%"},
      {"smiles": "Cc1ccc(NCCNCC(C)(C)O)c2c(=O)c3ccc(Cl)cc3sc12", "growth": "3.43% (active)"},
      {"smiles": "COC(=O)C1(O)NC(=C(C#N)C#N)C(C#N)=C1C(=O)c1ccc(OC)c(OC)c1", "note": "(stereo not given)", "growth": "108%"},
      {"smiles": "CCN(CC)CCOc1ccc2c(c1O)C(=O)c1ccccc1C2=O", "growth": "56.9%"},
      {"smiles": "COc1cc(-c2nn(-c3ccc(NC(=O)NCCCNC(=O)c4ccccc4)cc3)cc2-c2ccncc2)ccc1Cl", "growth": "23.7%"},
      {"smiles": "COc1ccc2nc(-c3ccc(Cl)cc3)cc(-c3nnc(SC/C(=N\\O)c4ccccc4)n3-c3ccccc3)c2c1", "growth": "90.2%"},
      {"smiles": "CCOS(=O)(=O)c1c(C(C)C)cc(C(C)C)cc1C(C)C", "growth": "104%"},
      {"smiles": "O=S(=O)(O)c1cccc(Nc2ccc3ccccc3c2)c1", "growth": "98%"},
      {"smiles": "CN(C)CCCSc1ccccc1NC1=C(Cl)C(=O)C(Nc2ccccc2SCCCN(C)C)=C(Cl)C1=O", "growth": "-20.6% (active)"},
      {"smiles": "Brc1ccc2c(c1)-c1ccccc1C1=NCCN12", "growth": "-22.2% (active)"},
      {"smiles": "CC(C)CCN(CCC(C)C)CC(=O)Nc1ccc(S(=O)(=O)c2ccc(NC(=O)CN(CCC(C)C)CCC(C)C)cc2)cc1", "growth": "69.7%"},
      {"smiles": "CCNCC(=O)Nc1ccc(C(=O)OCC)cc1", "growth": "108%"},
      {"smiles": "O=C(NCCCNS(=O)(=O)c1ccc(Cl)cc1)Nc1ccc(-n2cc(-c3ccncc3)c(-c3ccc(Cl)c(O)c3)n2)cc1", "growth": "26.4%"},
      {"smiles": "C1CN(CC2CCC(CN3CCOCC3)O2)CCO1", "note": "(stereo not given)", "growth": "38.9%"},
      {"smiles": "CCN(CC)CC(=O)N(CC)c1ccc(C)c(Cl)c1", "growth": "117%"},
      {"smiles": "CC(CN(C)C)Oc1ccc(OC(C)CN(C)C)c2c1C(=O)c1ccccc1C2=O", "note": "(stereo not given)", "growth": "28%"},
      {"smiles": "O=C1c2ccccc2C(=O)c2c1ccc(C(Br)Br)c2[N+](=O)[O-]", "growth": "-16.1% (active)"},
      {"smiles": "COc1cc(-c2nn(-c3cccc(NC(=O)CCN4CCN(c5ccccc5)CC4)c3)cc2-c2ccncc2)ccc1Cl", "growth": "18%"},
      {"smiles": "O=C(Nc1ccc(F)cc1)c1cc2ccccc2cc1O", "growth": "80.8%"},
      {"smiles": "O=C(Nc1ccc2c(O)cc(S(=O)(=O)O)cc2c1)c1ccc([N+](=O)[O-])cc1", "growth": "107%"},
      {"smiles": "CN(C)CCCOc1cccc(NC2=C(Cl)C(=O)C(Nc3cccc(OCCCN(C)C)c3)=C(Cl)C2=O)c1", "growth": "-98.3% (active)"},
      {"smiles": "COc1cc(OC)c2c(=O)c(O)c(-c3ccccc3)oc2c1", "growth": "68%"},
      {"smiles": "CC(=O)Nc1ccc(CC[C@H]2CCC/C=C/[C@@H]3C[C@H](O)C[C@H]3[C@H](O)/C=C/C(=O)O2)cc1", "growth": "4.68% (active)"},
      {"smiles": "Nc1ncnc2c1ncn2C1(CO)OCC(O)C(O)C1O", "note": "(stereo not given)", "growth": "107%"},
      {"smiles": "O=C(Nc1cccc2c1CCCC2)c1cc2ccccc2cc1O", "growth": "38.4%"},
      {"smiles": "CN(C)CCCOc1ccccc1NC1=C(Cl)C(=O)C(Nc2ccccc2OCCCN(C)C)=C(Cl)C1=O", "growth": "-98% (active)"},
      {"smiles": "O=C(N/N=C/c1ccc([N+](=O)[O-])cc1)c1ccccc1Nc1cccc(C(F)(F)F)c1", "growth": "91%"},
      {"smiles": "NNC(=O)Oc1c(Cl)cc(Cl)cc1[N+](=O)[O-]", "growth": "106%"},
      {"smiles": "Nc1ccc(/C=N/Nc2ccnc3c(O)cccc23)c2cccnc12", "growth": "52.9%"},
      {"smiles": "O=S(=O)(O)c1ccc(Cl)cc1", "growth": "104%"},
      {"smiles": "COc1cc(-c2nn(-c3cccc(NC(=O)NCCNC(=O)c4cccc(C(F)(F)F)c4)c3)cc2-c2ccncc2)ccc1Cl", "growth": "48.4%"},
      {"smiles": "CCOC(=O)c1cc(C(=O)c2cc(OC)c(OC)c(OC)c2)n2ccc(-c3cc[n+](CC(=O)c4cc(OC)c(OC)c(OC)c4)cc3)cc12", "growth": "90.7%"},
      {"smiles": "CCOC(=O)c1cc(C(=O)c2cc(OC)c(OC)c(OC)c2)n2nc(C)ccc12", "growth": "49.4%"},
      {"smiles": "CCOC(=O)c1cc(C(=O)c2ccc(Cl)cc2)n2ccc(-c3cc[n+](CC(=O)c4ccc(OC)cc4)cc3)cc12", "growth": "96.4%"},
      {"smiles": "C/C=C/CSC(C)(C)C(=O)NC", "growth": "108%"}
    ]},
    {"system": "A498 renal", "assay": "NCI-60 one-dose screen, 48 h (100 = growth as untreated, 0 = no growth, -100 = all killed)", "details": "10 µM", "values": [
      {"smiles": "CCOC(=O)c1cc(C(=O)c2cc(OC)c(OC)c(OC)c2)n2ncc3ccccc3c12", "growth": "73.6%"},
      {"smiles": "Cc1c(Cl)cccc1NC(=O)CCCl", "growth": "108%"},
      {"smiles": "Cc1ccc(S(=O)(=O)N(C)CCCCCC(=O)O)cc1", "growth": "110%"},
      {"smiles": "COc1cc(-c2nn(-c3cccc(NC(=O)NCCNS(=O)(=O)c4ccc(Cl)cc4)c3)cc2-c2ccncc2)ccc1Cl", "growth": "-10.5% (active)"},
      {"smiles": "CC(=O)Oc1cc(OC(C)=O)c2ccccc2c1OC(C)=O", "growth": "95.2%"},
      {"smiles": "COc1cc(-c2nn(-c3cccc(NC(=O)CN4CCOCC4)c3)cc2-c2cccnc2)ccc1Cl", "growth": "93.3%"},
      {"smiles": "Cc1ccc(NCCNCC(C)(C)O)c2c(=O)c3ccc(Cl)cc3sc12", "growth": "59%"},
      {"smiles": "COC(=O)C1(O)NC(=C(C#N)C#N)C(C#N)=C1C(=O)c1ccc(OC)c(OC)c1", "note": "(stereo not given)", "growth": "93.6%"},
      {"smiles": "CCN(CC)CCOc1ccc2c(c1O)C(=O)c1ccccc1C2=O", "growth": "88.3%"},
      {"smiles": "COc1cc(-c2nn(-c3ccc(NC(=O)NCCCNC(=O)c4ccccc4)cc3)cc2-c2ccncc2)ccc1Cl", "growth": "12.7%"},
      {"smiles": "COc1ccc2nc(-c3ccc(Cl)cc3)cc(-c3nnc(SC/C(=N\\O)c4ccccc4)n3-c3ccccc3)c2c1", "growth": "96.3%"},
      {"smiles": "CCOS(=O)(=O)c1c(C(C)C)cc(C(C)C)cc1C(C)C", "growth": "117%"},
      {"smiles": "O=S(=O)(O)c1cccc(Nc2ccc3ccccc3c2)c1", "growth": "96.7%"},
      {"smiles": "CN(C)CCCSc1ccccc1NC1=C(Cl)C(=O)C(Nc2ccccc2SCCCN(C)C)=C(Cl)C1=O", "growth": "105%"},
      {"smiles": "Brc1ccc2c(c1)-c1ccccc1C1=NCCN12", "growth": "-75.7% (active)"},
      {"smiles": "CC(C)CCN(CCC(C)C)CC(=O)Nc1ccc(S(=O)(=O)c2ccc(NC(=O)CN(CCC(C)C)CCC(C)C)cc2)cc1", "growth": "97.1%"},
      {"smiles": "CCNCC(=O)Nc1ccc(C(=O)OCC)cc1", "growth": "86%"},
      {"smiles": "O=C(NCCCNS(=O)(=O)c1ccc(Cl)cc1)Nc1ccc(-n2cc(-c3ccncc3)c(-c3ccc(Cl)c(O)c3)n2)cc1", "growth": "50.1%"},
      {"smiles": "C1CN(CC2CCC(CN3CCOCC3)O2)CCO1", "note": "(stereo not given)", "growth": "117%"},
      {"smiles": "CCN(CC)CC(=O)N(CC)c1ccc(C)c(Cl)c1", "growth": "86.8%"},
      {"smiles": "CC(CN(C)C)Oc1ccc(OC(C)CN(C)C)c2c1C(=O)c1ccccc1C2=O", "note": "(stereo not given)", "growth": "59.6%"},
      {"smiles": "O=C1c2ccccc2C(=O)c2c1ccc(C(Br)Br)c2[N+](=O)[O-]", "growth": "26.6%"},
      {"smiles": "COc1cc(-c2nn(-c3cccc(NC(=O)CCN4CCN(c5ccccc5)CC4)c3)cc2-c2ccncc2)ccc1Cl", "growth": "5.91% (active)"},
      {"smiles": "O=C(Nc1ccc(F)cc1)c1cc2ccccc2cc1O", "growth": "69.2%"},
      {"smiles": "O=C(Nc1ccc2c(O)cc(S(=O)(=O)O)cc2c1)c1ccc([N+](=O)[O-])cc1", "growth": "97.9%"},
      {"smiles": "CN(C)CCCOc1cccc(NC2=C(Cl)C(=O)C(Nc3cccc(OCCCN(C)C)c3)=C(Cl)C2=O)c1", "growth": "44.5%"},
      {"smiles": "COc1cc(OC)c2c(=O)c(O)c(-c3ccccc3)oc2c1", "growth": "69.6%"},
      {"smiles": "CC(=O)Nc1ccc(CC[C@H]2CCC/C=C/[C@@H]3C[C@H](O)C[C@H]3[C@H](O)/C=C/C(=O)O2)cc1", "growth": "-32.9% (active)"},
      {"smiles": "Nc1ncnc2c1ncn2C1(CO)OCC(O)C(O)C1O", "note": "(stereo not given)", "growth": "108%"},
      {"smiles": "O=C(Nc1cccc2c1CCCC2)c1cc2ccccc2cc1O", "growth": "10.6%"},
      {"smiles": "CN(C)CCCOc1ccccc1NC1=C(Cl)C(=O)C(Nc2ccccc2OCCCN(C)C)=C(Cl)C1=O", "growth": "65.1%"},
      {"smiles": "O=C(N/N=C/c1ccc([N+](=O)[O-])cc1)c1ccccc1Nc1cccc(C(F)(F)F)c1", "growth": "-6.91% (active)"},
      {"smiles": "NNC(=O)Oc1c(Cl)cc(Cl)cc1[N+](=O)[O-]", "growth": "118%"},
      {"smiles": "Nc1ccc(/C=N/Nc2ccnc3c(O)cccc23)c2cccnc12", "growth": "118%"},
      {"smiles": "O=S(=O)(O)c1ccc(Cl)cc1", "growth": "110%"},
      {"smiles": "COc1cc(-c2nn(-c3cccc(NC(=O)NCCNC(=O)c4cccc(C(F)(F)F)c4)c3)cc2-c2ccncc2)ccc1Cl", "growth": "33%"},
      {"smiles": "CCOC(=O)c1cc(C(=O)c2cc(OC)c(OC)c(OC)c2)n2ccc(-c3cc[n+](CC(=O)c4cc(OC)c(OC)c(OC)c4)cc3)cc12", "growth": "80.4%"},
      {"smiles": "CCOC(=O)c1cc(C(=O)c2cc(OC)c(OC)c(OC)c2)n2nc(C)ccc12", "growth": "23.4%"},
      {"smiles": "CCOC(=O)c1cc(C(=O)c2ccc(Cl)cc2)n2ccc(-c3cc[n+](CC(=O)c4ccc(OC)cc4)cc3)cc12", "growth": "73.9%"},
      {"smiles": "C/C=C/CSC(C)(C)C(=O)NC", "growth": "103%"}
    ]}
  ]
}
